# Calls of active or inactive are those of the source. No rule for the calls is given here.
# Target: Pantothenate synthetase (Mycobacterium tuberculosis (strain ATCC 25618 / H37Rv)) (UniProt P9WIL5)
# Assay: Coupled enzyme confirmation of inhibitors against recombinant Mtb PanC (AID 375);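 also: 0% = full reaction with vehicle and 100% = no enzyme background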
# Conditions: coupled enzyme assay; at 10 µM, active compounds read high
# Sequence of Pantothenate synthetase (Mycobacterium tuberculosis (strain ATCC 25618 / H37Rv)) (P9WIL5 whole entry, looked up): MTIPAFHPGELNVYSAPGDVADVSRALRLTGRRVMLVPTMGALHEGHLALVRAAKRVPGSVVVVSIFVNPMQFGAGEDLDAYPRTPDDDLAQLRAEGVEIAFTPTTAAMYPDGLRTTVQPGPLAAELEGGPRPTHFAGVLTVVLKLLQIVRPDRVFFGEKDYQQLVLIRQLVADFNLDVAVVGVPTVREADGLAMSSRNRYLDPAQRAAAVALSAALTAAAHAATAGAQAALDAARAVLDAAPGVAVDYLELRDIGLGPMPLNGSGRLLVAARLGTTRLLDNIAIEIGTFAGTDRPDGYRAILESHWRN
row,Structure (SMILES),inhibition
1,O=C(O)CCc1ccc(-c2ccc(F)cc2)n1CCC(=O)O,0% (inactive)
2,O=C(CCCCn1c(=O)c2ccccc2n(Cc2ccc(Cl)cc2)c1=O)NCc1ccco1,0% (inactive)
3,O=C(CNCCC1=CCCCC1)Nc1ccccc1N1CCCCC1,0% (inactive)
4,CCN(Cc1nc2ccccc2c(=O)[nH]1)Cc1cc(=O)oc2cc(C)c(C)cc12,0% (inactive)
5,COC(=O)c1ccccc1NC(=O)Nc1cccs1,7% (inactive)
6,O=S(=O)(Nn1cnnc1)c1ccccc1Cl,0% (inactive)
7,N#C/C(C(=O)N1CCOCC1)=C1/SC(Cc2ccccc2)C(=O)N1c1ccccc1 (configuration not stated),0% (inactive)
8,CCOC(=O)c1c(C)oc2c1c(C=NCc1ccccn1)c(O)c1ccccc12,3% (inactive)
9,CCCN1CC23C=CC(O2)C(C(=O)O)C3C1=O (configuration not stated),0% (inactive)
10,CS(=O)(=O)c1ccc2nc(NC(=O)C3C4C=CC(C4)C3C(=O)O)sc2c1 (configuration not stated),1% (inactive)
11,CCOC(=O)CCc1c(C)nc2cc(-c3ccc(F)cc3)[nH]n2c1=O,0% (inactive)
12,COC(=O)c1c(C#N)c(N)nc2c1CCC2,7% (inactive)
13,COc1ccc2[nH]c(C)c(CCN3C(=O)OC(C)(C)C3(C)O)c2c1 (configuration not stated),0% (inactive)
14,O=C1c2ccccc2NC(c2ccco2)N1O (configuration not stated),5% (inactive)
15,O=C(Nc1ccc2c(c1)nc1n2CCN(Cc2ccccc2)C1)c1cccs1,0% (inactive)
16,COc1ccc(OC)c(C2CC(=O)NC(SC)=C2C#N)c1 (configuration not stated),5% (inactive)
17,COc1cccc(CNC(=O)Cn2c(=O)oc3ccccc32)c1OC,0% (inactive)
